Assay results: the supplement of paper PMC7156485
Values joined by “and” are separate entries in the source; they are usually repeats but may differ in a detail not shown here. Equal values may be shown once.

Tested on: HCC1569
Experiment: H1.0 immunofluorescence intensity relative to DMSO (% of DMSO); higher = stronger H1.0 induction, active = 140 or more
Conditions: concentration: 10 µM; 24 h
In short: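 H1.0 nuclear intensity or cell number is expressed as percent of the plate control, with the median of replicates taken. HCC1569 and TDF cells were treated with compounds at 10 µM for 24 h at 37 °C, in triplicate, then fixed and immunostained for H1.0 with DAPI as a nuclear stain. HCC1569 values were smoothed to correct for positional effects.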
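Note: TDF is a line of transformed human dermal fibroblasts of mesenchymal origin.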

H1.0 immunofluorescence intensity, active:
COC(=O)Nc1nc2ccc(C(=O)c3ccc(F)cc3)cc2[nH]1 [Flubendazole] 168
Cc1cc(Nc2nc(NC(C)c3ccc(F)cc3)c(C#N)cc2F)n[nH]1 (stereo not drawn) 146
CC(C)C(CO)Nc1nc(Nc2cc(N)cc(Cl)c2)c2ncn(C(C)C)c2n1 (stereo not drawn) [Aminopurvalanol A] 145

H1.0 immunofluorescence intensity, 158 (active) and 136 (inactive):
Cn1cc(C2=C(c3ccc(Cl)cc3Cl)C(=O)NC2=O)c2ccccc21

H1.0 immunofluorescence intensity, inactive:
O=c1c(-c2ccc(O)cc2)coc2cc(O)cc(O)c12 104
Cl.N[C@@H](CCC(=O)O)C(=O)O [L-Glutamic acid hydrochloride] 91.5
CC1(C)CCC(NC(=O)C(N)CCC(=O)O)CC1 (stereo not drawn) 91.7
COc1ccc2cc3[n+](cc2c1OC)CCc1cc2c(cc1-3)OCO2.Cl 101
CC1CN(c2c(F)c(N)c3c(=O)c(C(=O)O)cn(C4CC4)c3c2F)CC(C)N1 (stereo not drawn) [Sparfloxacin] 106
CC(NC(CCc1ccccc1)C(=O)O)C(=O)N1CCCC1C(=O)O (stereo not drawn) [Enalaprilat] 96.9
COC(=O)C1=C(C)NC(C)=C(C(=O)OCC(C)C)C1c1ccccc1[N+](=O)[O-] (stereo not drawn) [Nisoldipine] 116
Nc1ncnc2c1ncn2C1CCCC1 [9-cyclopentyladenine] 84.6
O=C1c2ccccc2-[n+]2ccc3c([nH]c4ccccc43)c21.[Cl-] [Fascaplysin, Synthetic] 60.9
